Results reported in PubChem BioAssay (Tox21).
Results filed as inconclusive are left out. Activity calls are given as the source filed them. Unless noted, calls follow the shape of the dose curve; as a rule, active = well fitted curve in the direction sought with a large enough effect in the repeat runs; inconclusive = weak or mixed curves; inactive = no such curve, though single readings can be large; an effect the other way counts as inactive or inconclusive.

Tests used:
[1] = qHTS assay to identify aromatase inhibitors - cell viability counter screen (AID 743084);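 also: cells stimulated with testosterone during compound exposure; nearly all actives have a fitted effect of over 55% in size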
[2] = target: Aryl hydrocarbon receptor (Homo sapiens) (UniProt P35869); assay: qHTS assay to identify small molecule that activate the aryl hydrocarbon receptor (AhR) signaling pathway (AID 743085);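 also: HG2L7.5c1 human HepG2 liver cells with stably integrated DRE-driven firefly reporter; series mostly up to about 70 µM; nearly all actives have a fitted effect of over 15% in size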
Sequence of Aryl hydrocarbon receptor (Homo sapiens) (P35869 whole entry, looked up): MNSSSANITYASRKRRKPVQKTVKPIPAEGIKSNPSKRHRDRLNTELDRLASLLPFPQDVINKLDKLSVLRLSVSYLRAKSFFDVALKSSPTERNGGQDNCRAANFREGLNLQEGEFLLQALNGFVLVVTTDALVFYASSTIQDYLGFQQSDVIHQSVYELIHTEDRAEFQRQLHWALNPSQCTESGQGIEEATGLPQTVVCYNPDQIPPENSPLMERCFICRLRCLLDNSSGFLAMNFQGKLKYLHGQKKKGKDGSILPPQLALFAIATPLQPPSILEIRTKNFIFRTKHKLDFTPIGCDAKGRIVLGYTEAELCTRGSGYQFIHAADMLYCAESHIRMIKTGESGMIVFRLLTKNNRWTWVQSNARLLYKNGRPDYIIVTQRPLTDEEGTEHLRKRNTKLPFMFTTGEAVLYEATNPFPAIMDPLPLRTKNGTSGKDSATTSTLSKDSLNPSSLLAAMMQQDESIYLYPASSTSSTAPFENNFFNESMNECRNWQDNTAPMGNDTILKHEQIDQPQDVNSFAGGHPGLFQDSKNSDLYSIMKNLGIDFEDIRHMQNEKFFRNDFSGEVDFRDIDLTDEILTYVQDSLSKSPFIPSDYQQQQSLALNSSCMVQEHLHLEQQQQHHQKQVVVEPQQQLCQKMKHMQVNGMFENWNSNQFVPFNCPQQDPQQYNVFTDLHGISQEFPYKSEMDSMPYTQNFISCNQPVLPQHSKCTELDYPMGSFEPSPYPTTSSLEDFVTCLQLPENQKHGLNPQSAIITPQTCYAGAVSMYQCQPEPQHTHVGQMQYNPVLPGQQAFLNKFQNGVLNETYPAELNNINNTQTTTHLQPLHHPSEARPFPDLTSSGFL
Outline: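 Stably transfected human liver carcinoma cells (HG2L7.5c1; 20 DRE-firefly luciferase) were incubated 5 h, dosed, and kept 24 h at 37C. Agonism was scored from increased luciferase luminescence.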

[3] = qHTS assay to identify small molecule that activate the aryl hydrocarbon receptor (AhR) signaling pathway - cell viability counter screen (AID 743086);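 also: HepG2 liver cells carrying the AhR DRE luciferase reporter; series mostly up to about 70 µM; nearly all actives have a fitted effect of over 45% in size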
Outline: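 HepG2-AhR-luc (HG2L7.5c1) cells, 4000/well, treated 24 h at 37 C with compound; viability measured as CellTiter-Fluor fluorescence after 30 min in the same wells as the luciferase read.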

[4] = target: Peroxisome proliferator-activated receptor gamma (Homo sapiens) (UniProt P37231); assay: qHTS assay to identify small molecule agonists of the peroxisome proliferator-activated receptor gamma (PPARg) signaling pathway (AID 743094; active = well fitted activation curve with a large enough effect in the signal ratio in the repeat runs, not every such curve was filed as active; the % refers to the signal ratio)
Sequence of Peroxisome proliferator-activated receptor gamma (Homo sapiens) (P37231 whole entry, looked up): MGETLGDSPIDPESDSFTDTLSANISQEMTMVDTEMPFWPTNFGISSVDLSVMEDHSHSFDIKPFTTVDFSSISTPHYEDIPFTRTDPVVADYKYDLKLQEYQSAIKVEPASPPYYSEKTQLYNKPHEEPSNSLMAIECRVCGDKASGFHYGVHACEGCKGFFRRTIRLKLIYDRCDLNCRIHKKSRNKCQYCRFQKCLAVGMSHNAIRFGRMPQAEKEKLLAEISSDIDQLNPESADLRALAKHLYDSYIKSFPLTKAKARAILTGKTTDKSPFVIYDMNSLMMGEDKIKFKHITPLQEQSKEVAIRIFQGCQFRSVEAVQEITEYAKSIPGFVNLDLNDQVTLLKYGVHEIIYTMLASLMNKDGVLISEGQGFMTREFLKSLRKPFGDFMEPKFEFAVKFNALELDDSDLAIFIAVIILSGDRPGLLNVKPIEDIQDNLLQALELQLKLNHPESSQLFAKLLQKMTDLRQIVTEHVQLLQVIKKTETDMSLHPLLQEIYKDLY
Outline: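 GeneBLAzer PPARg UAS-bla HEK293H cells carrying a stably integrated beta-lactamase reporter were pre-incubated 5 h at 37C, then exposed to compounds in DMSO for 17 h at 37C; LiveBLAzer B/G FRET substrate was added for 1 h at room temperature and fluorescence read.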

[5] = target: Peroxisome proliferator-activated receptor gamma (Homo sapiens) (UniProt P37231); assay: qHTS assay to identify small molecule antagonists of the peroxisome proliferator-activated receptor gamma (PPARg) signaling pathway (AID 743191; calls by dose curve; also: series mostly up to about 63 µM; nearly all actives have a fitted effect of over 30% in size)
Outline: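 GeneBLAzer PPARg UAS-bla HEK293H cells, 5 h post-plating, exposed to compounds 17 h at 37C. LiveBLAzer B/G FRET substrate added for 1 h at room temperature; beta-lactamase reporter read by fluorescence intensity.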

[6] = qHTS assay to identify small molecule antagonists of the peroxisome proliferator-activated receptor gamma (PPARg) signaling pathway - cell viability counter screen (AID 743194); also: nearly all actives have a fitted effect of over 55% in size
Outline: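 Cytotoxicity counter screen in PPARg-bla HEK293H cells, same wells as reporter assay. Compounds plus 50 nM rosiglitazone (final) for 17 h at 37 C, then viability read by CellTiter-Glo luminescence.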

[7] = qHTS assay for small molecule agonists of the antioxidant response element (ARE) signaling pathway - cell viability counter screen (AID 743203; calls by dose curve; also: nearly all actives have a fitted effect of over 55% in size)
Outline: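 CellSensor ARE-bla HepG2 cells, 2,000 per well, rested 5 hrs at 37C/5% CO2, then exposed to compound in DMSO for 16 hrs; viability read as CellTiter-Glo luminescence after 30 min at room temperature, in the reporter wells.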

[8] = qHTS assay for small molecule activators of the heat shock response signaling pathway - cell viability counter screen (AID 743209); also: nearly all actives have a fitted effect of over 50% in size
Outline: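 CellSensor HSE-bla HeLa cells, plated overnight at 37 C/5% CO2, were exposed to compounds in DMSO for 5 h at 37 C. Viability was then read in the same wells by CellTiter-Glo luminescence after 30 min at room temperature.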

[9] = qHTS assay for small molecule activators of the heat shock response signaling pathway (AID 743210; active = well fitted activation curve with a large enough effect in the signal ratio in the repeat runs, with a control signal flat, not every such curve was filed as active; the % refers to the signal ratio;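 also: HeLa cells with beta-lactamase reporter driven by heat shock elements; series mostly up to about 63 µM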)
Outline: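 Quantitative high-throughput format using an engineered HeLa line in which heat shock response elements drive beta-lactamase; after 5 h with compound, cells received a B/G FRET substrate and fluorescence was read.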

[10] = qHTS assay to identify small molecule agonists of the peroxisome proliferator-activated receptor delta (PPARd) signaling pathway - cell viability counter screen (AID 743211); also: nearly all actives have a fitted effect of over 55% in size
Outline: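 In the same wells used for beta-lactamase reporter measurement, cytotoxicity is scored by CellTiter-Glo. HEK293H PPARd-bla cells receive compound for 17 h at 37C following a 5 h settling period.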

[11] = target: Peroxisome proliferator-activated receptor delta (Homo sapiens) (UniProt Q03181); assay: qHTS assay to identify small molecule agonists of the peroxisome proliferator-activated receptor delta (PPARd) signaling pathway (AID 743212; calls by dose curve)
Sequence of Peroxisome proliferator-activated receptor delta (Homo sapiens) (Q03181 whole entry, looked up): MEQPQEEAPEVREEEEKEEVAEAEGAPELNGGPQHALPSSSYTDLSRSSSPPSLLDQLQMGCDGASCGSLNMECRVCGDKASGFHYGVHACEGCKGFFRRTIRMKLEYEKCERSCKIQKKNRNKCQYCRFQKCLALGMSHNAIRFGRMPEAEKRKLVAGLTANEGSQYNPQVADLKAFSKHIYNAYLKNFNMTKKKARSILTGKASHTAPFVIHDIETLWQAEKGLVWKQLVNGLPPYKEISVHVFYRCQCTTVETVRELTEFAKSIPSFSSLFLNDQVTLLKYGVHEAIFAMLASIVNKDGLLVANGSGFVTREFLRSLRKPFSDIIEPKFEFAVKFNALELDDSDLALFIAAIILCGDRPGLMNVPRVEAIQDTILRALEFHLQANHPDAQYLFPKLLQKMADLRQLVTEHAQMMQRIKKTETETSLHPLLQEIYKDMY
Outline: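 Quantitative high-throughput agonist screen in a HEK293H beta-lactamase reporter line under UAS control. Compounds in DMSO, at 37 C. Fluorescence read after 2 h with FRET substrate at room temperature.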

[12] = target: Peroxisome proliferator-activated receptor delta (Homo sapiens) (UniProt Q03181); assay: qHTS assay to identify small molecule antagonists of the peroxisome proliferator-activated receptor delta (PPARd) signaling pathway (AID 743215; active = well fitted inhibition curve with a large enough effect in the signal ratio in the repeat runs, not every such curve was filed as active; the % refers to the signal ratio;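 also: cells stimulated with agonist L165041 at 300 nM final during compound exposure; series mostly up to about 62 µM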)
Outline: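 PPARd UAS-bla HEK293H cells were pre-incubated 5 h at 37 C, then given test compounds in DMSO plus agonist L165041 (300 nM final). After 17 h at 37 C, beta-lactamase FRET substrate was added; fluorescence read after 2 h at room temperature.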

[13] = qHTS assay to identify small molecule agonists of the farnesoid-X-receptor (FXR) signaling pathway - cell viability counter screen (AID 743218); also: nearly all actives have a fitted effect of over 45% in size
Outline: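 FXR-UAS-bla HEK 293T cells, plated 5 h at 37 C, were exposed to compounds for 16 h at 37 C. CellTiter-Glo was then added to the same wells as the bla readout; luminescence read after 30 min at room temperature.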

[14] = qHTS assay to identify small molecule antagonists of the farnesoid-X-receptor (FXR) signaling pathway - cell viability counter screen (AID 743221; active = well fitted cell-killing curve with a large enough effect in the repeat runs, not every such curve was filed as active; also: nearly all actives have a fitted effect of over 50% in size)
Outline: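 Here viability was scored by luminescence after CellTiter-Glo addition to wells already read for beta-lactamase. Prior treatment: compound plus CDCA (50 uM final), 16 h, 37 C, HEK 293T FXR-bla cells.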

[15] = target: Vitamin D3 receptor (Homo sapiens) (UniProt P11473); assay: qHTS assay to identify small molecule antagonists of the vitamin D receptor (VDR) signaling pathway (AID 743223; active = well fitted inhibition curve with a large enough effect in the signal ratio in the repeat runs, not every such curve was filed as active; the % refers to the signal ratio)
Sequence of Vitamin D3 receptor (Homo sapiens) (P11473 whole entry, looked up): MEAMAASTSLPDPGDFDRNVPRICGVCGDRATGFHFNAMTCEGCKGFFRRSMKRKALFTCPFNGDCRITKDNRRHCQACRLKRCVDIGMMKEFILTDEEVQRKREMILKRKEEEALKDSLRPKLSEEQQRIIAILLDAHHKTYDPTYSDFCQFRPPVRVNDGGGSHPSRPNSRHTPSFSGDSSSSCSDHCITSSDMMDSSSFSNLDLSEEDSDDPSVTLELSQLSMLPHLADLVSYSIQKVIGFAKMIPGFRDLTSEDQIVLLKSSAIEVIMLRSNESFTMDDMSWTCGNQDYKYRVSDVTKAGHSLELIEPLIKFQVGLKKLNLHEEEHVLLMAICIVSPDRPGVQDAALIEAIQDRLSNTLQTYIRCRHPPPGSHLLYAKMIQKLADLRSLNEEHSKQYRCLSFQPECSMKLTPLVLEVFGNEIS
Outline: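 Inhibition of agonist-driven VDR signalling is scored in VDR-bla cells: 3 nM final 1alpha,25-dihydroxyvitamin D3 plus compound, 16 h at 37C, then beta-lactamase detection by FRET substrate fluorescence after 2 h.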

[16] = qHTS assay for small molecule agonists of the antioxidant response element (ARE) signaling pathway (AID 743202; active = well fitted activation curve with a large enough effect in the signal ratio in the repeat runs, not every such curve was filed as active; the % refers to the signal ratio)
Outline: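 Agonist mode reporter screen: HepG2 cells with ARE-controlled beta-lactamase are incubated with test compounds for 16 h at 37 C, and beta-lactamase activity is measured as fluorescence of cleaved B/G FRET substrate.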

[17] = qHTS assay to identify small molecule antagonists of the peroxisome proliferator-activated receptor delta (PPARd) signaling pathway - cell viability counter screen (AID 743213); also: nearly all actives have a fitted effect of over 50% in size
Outline: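 Cytotoxicity counter screen: CellTiter-Glo luminescence read 30 min after addition, in the same wells as the reporter assay. There, PPARd UAS-bla HEK293H cells (3000/well) were treated 17 h at 37 C with compound and 300 nM L165041.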

[18] = target: Bile acid receptor (Homo sapiens) (UniProt Q96RI1); assay: qHTS assay to identify small molecule antagonists of the farnesoid-X-receptor (FXR) signaling pathway (AID 743217; active = well fitted inhibition curve with a large enough effect in the signal ratio in the repeat runs, not every such curve was filed as active; the % refers to the signal ratio)
Sequence of Bile acid receptor (Homo sapiens) (Q96RI1 whole entry, looked up): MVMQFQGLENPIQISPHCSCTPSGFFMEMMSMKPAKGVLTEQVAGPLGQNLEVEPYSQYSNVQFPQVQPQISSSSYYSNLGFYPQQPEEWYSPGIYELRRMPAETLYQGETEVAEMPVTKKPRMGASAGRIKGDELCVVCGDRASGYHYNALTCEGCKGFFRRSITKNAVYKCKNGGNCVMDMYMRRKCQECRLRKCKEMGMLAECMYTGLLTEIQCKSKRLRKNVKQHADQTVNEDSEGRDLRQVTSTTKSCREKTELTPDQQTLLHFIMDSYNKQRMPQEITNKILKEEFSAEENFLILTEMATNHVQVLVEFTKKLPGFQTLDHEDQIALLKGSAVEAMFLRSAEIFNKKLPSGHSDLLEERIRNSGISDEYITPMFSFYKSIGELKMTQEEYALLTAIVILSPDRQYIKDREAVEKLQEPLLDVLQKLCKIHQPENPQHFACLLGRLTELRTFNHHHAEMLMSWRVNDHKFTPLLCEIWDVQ
Outline: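 FXR-UAS-bla HEK 293T cells pre-incubated 5 h at 37 °C, then exposed to compounds with chenodeoxycholic acid (50 uM final) for 16 h at 37 °C. Beta-lactamase reporter read by LiveBLAzer B/G FRET substrate fluorescence after 2 h at room temperature.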

[19] = target: Bile acid receptor (Homo sapiens) (UniProt Q96RI1); assay: qHTS assay to identify small molecule agonists of the farnesoid-X-receptor (FXR) signaling pathway (AID 743220; active = well fitted activation curve with a large enough effect in the signal ratio in the repeat runs, not every such curve was filed as active; the % refers to the signal ratio)
Outline: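 Beta-lactamase reporter under UAS control in GeneBLAzer FXR HEK 293T cells (5000/well) measured with LiveBLAzer FRET substrate after 2 h at room temperature. Compound exposure lasted 16 h at 37C.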

[20] = target: Vitamin D3 receptor (Homo sapiens) (UniProt P11473); assay: qHTS assay to identify small molecule agonists of the vitamin D receptor (VDR) signaling pathway (AID 743222; calls by dose curve)
Outline: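 VDR-bla cells were plated 4 h at 37C/5% CO2, then exposed to compounds in DMSO for 16 h. After LiveBLAzer B/G FRET substrate addition and 2 h at room temperature, beta-lactamase reporter fluorescence was read.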

Measured: Potency

Cc1cc2cc3c(C)cc(=O)oc3c(C)c2o1
not listed: [16] | [17] | [18] | [19] | [20]
inactive: all other assays above

CNC(=O)[C@H]1O[C@@H](n2cnc3c(NCc4cc(Cl)ccc4OCc4cc(C)no4)ncnc32)[C@H](O)[C@@H]1N
not listed: [8]
inactive: all other assays above

CN(C)C(=O)CNC(=O)Cc1ccccc1
not listed: [9] | [11] | [12] | [13] | [15] | [17] | [18] | [19]
inactive: all other assays above

CC(=O)c1sc(C)nc1C
not listed: [16]
inactive: all other assays above

CC(C)C(=O)OCCc1ccccc1
not listed: [8] | [9]
inactive: all other assays above

COC(=O)CCc1ccc(OCC(O)CNC(C)C)cc1 (configuration not stated)
not listed: [8] | [11] | [12] | [18] | [19]
inactive: all other assays above

COc1ccc(OC)c(Cl)c1
not listed: [15] | [16] | [18] | [19] | [20]
inactive: all other assays above

CCNC(=O)C1CC(C)CCC1C(C)C (configuration not stated)
not listed: [16] | [18] | [19] | [20]
inactive: all other assays above

CCc1ccc(C=O)cc1
not listed: [8] | [18] | [19]
inactive: all other assays above

CC1(C)S[C@@H]2[C@H](N=CN3CCCCCC3)C(=O)N2[C@H]1C(=O)O
not listed: [16] | [17] | [18] | [19]
inactive: all other assays above

O=C(CS(=O)Cc1ccco1)NC/C=C\COc1cc(CN2CCCCC2)ccn1 (configuration not stated)
not listed: [8]
inactive: all other assays above

CCCCCCCCCCl
not listed: [8] | [11] | [12]
inactive: all other assays above

C=C(C)C(=O)OCC(C)(C)COC(=O)C(=C)C
not listed: [15] | [16] | [17] | [18] | [19] | [20]
inactive: all other assays above

COc1cc(C(=S)N2CCOCC2)cc(OC)c1OC
not listed: [11] | [16] | [20]
inactive: all other assays above

C[C@H](N)[C@H](O)c1cccc(O)c1
not listed: [8] | [11]
inactive: all other assays above

O=S(=O)(O)CCN1CCN(CCO)CC1
not listed: [11] | [12] | [14] | [16] | [20]
inactive: all other assays above

C=C(C)C(=O)OCCNC(C)(C)C
not listed: [11] | [12] | [16] | [18] | [19]
inactive: all other assays above
